Hits are enriched below; roughly 2.4% of the tested compounds scored in any of these assays.
Anesthetic bind: qHTS Assay for Identification of Novel General Anesthetics; Ferritin light chain (Equus caballus), P02791; apoferritin/1-aminoanthracene competitive binding, fluorescence; Potency, µM (doses to about 77.5 µM), inactives show at the highest dose activity change, negative = displacement, usual class: inhibitors; 350,000 compounds, 0.074% hits; AID 485281, 2010; further: on the % scale 0 is the no-effect control and ±100 the full control effect; nearly all actives have a fitted effect of over 20% in size
Target sequence (P02791 2-175 limits assumed): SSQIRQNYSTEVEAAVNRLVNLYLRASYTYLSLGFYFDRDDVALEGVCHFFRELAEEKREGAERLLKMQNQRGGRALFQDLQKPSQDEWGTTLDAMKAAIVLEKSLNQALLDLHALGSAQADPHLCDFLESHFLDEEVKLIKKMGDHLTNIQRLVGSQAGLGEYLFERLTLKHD
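10 uM apoferritin + 50% sat. 1-AMA, PBS; cpd 10 min RT; Ex380/Em535 endpoint; normalized to free probe vs complex; 4-param Hill fit; propofol titration as pos. ctrl.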
S2 tox: Viability Counterscreen for Primary qHTS for Inhibitors of ATXN expression; 400,000 compounds, 0.49% hits; S2 cells (HEK-293 line with an ATXN2-luciferase reporter) viability, CellTiter-Fluor protease fluorescence, 24 h; Potency, µM (series often up to 56.7 µM), usual class: cytotoxic; further: nearly all actives have a fitted effect of over 40% in size
TGFb inhibitor: qHTS for Inhibitors of TGF-b; HepG2 CAGA-GFP TGF-b/SMAD3 reporter, GFP fluorescence, 18 h; TGF-beta stimulated, 500 pg/mL final; Potency, µM (highest dose often 46.1 µM), inactives show at the top dose activity, negative = inhibition, actives largely listed as inhibitors; 410,000 compounds, 1.2% hits; AID 588855, 2011; further: on the % scale 0 is the no-effect control and ±100 the full control effect; nearly all actives have a fitted effect of over 65% in size
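Smad-responsive CAGA-GFP expression was quantified in HEPG2 cells exposed to compounds and 500 pg/mL final TGF-beta for 18 h at 37 degrees C; unstimulated wells defined full inhibition.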
ATXN2 expr inh: Primary qHTS for Inhibitors of ATXN expression; 360,000 compounds, 0.72% hits; Potency, µM (series often up to 57 µM), for the others: top-dose activity change, negative = inhibition, most hits filed as inhibitors; AID 1745845, 2022; HEK-293 ATXN2-luciferase reporter, luminescence, 24 h; further: on the % scale 0 is the no-effect control and ±100 the full control effect; nearly all actives have a fitted effect of over 55% in size
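ATXN2-luciferase reporter cells (luciferase flanked by upstream and downstream ATXN2 gene portions) were treated 24 h at 37 °C with compounds at up to 57 uM. SteadyGlo luminescence gave expression; GF-AFC fluorescence gave viability.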
HepG2 tox-1: qHTS for Inhibitors of TGF-b: Cytotox Counterscreen | HepG2 CAGA-GFP viability, ATP luminescence, 18 h | Potency, µM (top dose mostly 46.1 µM), without a hit: at the highest dose activity change, negative = cytotoxicity, hits mostly cytotoxic | 410,000 compounds, 0.76% hits
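CellTiter-Glo luminescence gave cytotoxicity after 18 hours at 37 degrees C. The cells were HepG2 CAGA-GFP in 1% FBS DMEM, stimulated with 500 pg/mL TGF-beta after compound addition. %Activity was normalised to no-cell wells (complete cell-killing) and DMSO (no toxicity), and curves were fitted and classified.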
TGFb confirm: qHTS for Inhibitors of TGF-b: Confirmation of Cherry Picks; Potency, µM (doses to about 46.1 µM), without a hit: at the highest dose activity, negative = inhibition, actives largely listed as inhibitors; shares compounds with TGFb inhibitor; HepG2 CAGA-GFP TGF-b reporter, GFP fluorescence, 18 h; cells stimulated with TGF-beta, 500 pg/mL; 1,600 compounds, 63% hits; further: on the % scale 0 is the no-effect control and ±100 the full control effect; nearly all actives have a fitted effect of over 65% in size
HepG2 tox-2: qHTS for Inhibitors of TGF-b: Cytotox Counterscreen for Cherry Picks; shares compounds with TGFb inhibitor; HepG2 CAGA-GFP viability, ATP luminescence, 18 h; cells stimulated with TGF-beta, 500 pg/mL; Potency, µM (top dose mostly 46.1 µM), for the others: top-dose activity, negative = cytotoxicity, actives largely listed as inhibitors; 1,600 compounds, 27% hits; AID 720535, 2013; further: on the % scale 0 is the no-effect control and ±100 the full control effect; nearly all actives have a fitted effect of over 70% in size
CCL64 TGFb inh: qHTS for Inhibitors of TGF-b: CCL64 Cells Orthogonal Assay for Cherry Picks | shares compounds with TGFb inhibitor | CCL64 CAGA-GFP reporter, TGF-b stimulated, GFP fluorescence, 18 h | Potency, µM (doses to about 46.1 µM), without a hit: top-dose activity, negative = inhibition, hits mostly inhibitors | 1,600 compounds, 41% hits | AID 720536, 2013; further: nearly all actives have a fitted effect of over 65% in size
TGFb COP inh: qHTS for Inhibitors of TGF-b: Hit Validation in HepG2 Cells using COP promoter. Potency, µM (doses to about 46.1 µM), for the others: top-dose activity, negative = inhibition, usual class: inhibitors. shares compounds with TGFb inhibitor. 1,600 compounds, 3% hits. HepG2 COP-GFP TGF-b reporter, GFP fluorescence, 18 h; cells stimulated by added recombinant TGF-beta; further: nearly all actives have a fitted effect of over 70% in size
An asterisk follows results filed as active; i = inactive; ? = inconclusive; / = no result shown; ! = not active in a repeat; [ ] = dose if it differs, or a comment. The call rests on the fitted dose curve; in most records, active means well fitted curve in the direction sought with a large enough effect; inconclusive means small, poorly fitted or top-dose-only effect, or another doubt; inactive means no such curve, though single readings can be large; an effect the other way counts as inactive or inconclusive. Potency means the concentration at half of the fitted maximal effect.

SMILES	Anesthetic bind	S2 tox	TGFb inhibitor	ATXN2 expr inh	HepG2 tox-1	TGFb confirm	HepG2 tox-2	CCL64 TGFb inh	TGFb COP inh
Cc1ccc2oc(-c3ccc(C)c(NC(=O)COc4ccccc4C)c3)nc2c1	/	/	8%	/	4%	/	/	/	/
COc1ccc(CNC(=O)c2c(C)oc3c2C(=O)c2ccccc2C3=O)cc1	-16%	i	1µM*	?	0.89µM*	0.65µM*	1µM*	5.2µM*	2.1µM*
COC(=O)c1c(NC(=O)c2ccc([N+](=O)[O-])o2)sc2c1CCN(C(C)C)C2	-22%	?	20µM*	?	-8%	2.6µM*	10µM*	26µM*	36%
O=C1[C@H]2[C@H]3[C@H](O)[C@H](O)C/C(=N/OCc4ccccc4)[C@@H]3CC[C@@H]2C(=O)N1C[C@@H]1CCCO1	-3%[15.3 µM]	/	/	/	/	/	/	/	/
COc1ccc(COc2cc(-c3cccc(OC)c3)nc3ccc(N)cc23)cc1	11%[110 µM]	/	7.1µM*	-9%	-1%	3.3µM*	-19%	1.8µM*	-20%
COc1ccccc1CCNc1ncnc2sc(C(=O)N3CCCN(C=O)CC3)c(C)c12	/	i	/	/	/	/	/	/	/
Nc1cccc2c1C(=O)N(CCOc1ccccc1F)C2=O	607%	/	22%	?	-64%	/	/	/	/
O=C(Nc1cccc([N+](=O)[O-])c1)c1cc2ccccc2cc1O	6%	?	4µM*	?	-39%	6.5µM*	4.1µM*	4.6µM*	61%
CC1CCCC/C1=N\Nc1ccc(S(N)(=O)=O)cc1[N+](=O)[O-] (stereo not given)	?	i	11%	3%	2%	/	/	/	/
COc1cc(NC(=O)N2CCc3nc(Nc4cc(Cl)cc(Cl)c4)ncc3C2)cc(OC)c1OC	/	i	18µM*	?	-5%	21µM*	?	7.3µM*	106%
Oc1c(CN2CCOCC2)cc(COCc2ccccc2)c2cccnc12	-7%	i	1µM*	5.6µM*	-38%	-22%	?	8.2µM*	21%
OCCn1cc(-c2ccc3c(c2)CCC3=NO)c(-c2ccncc2)n1	/	/	/	1%	/	/	/	/	/
COc1ccc(-c2cc3ccccc3oc2=O)cc1NC(=O)c1ccc([N+](=O)[O-])o1	-10%	?	6.3µM*	9%	-19%	1.8µM*	?	-27%	-2%
CC(C)=CCC/C(C)=C/CNC(=O)C[C@H]1C[C@H](C(=O)N2CCOCC2)[C@@]2(C)c3[nH]c4ccc(Cl)cc4c3CCN2C1=O	/	i	10µM*	4%	18µM*	13µM*	?	13µM*	-20%
COc1ccc(C2=NNC(=Nc3cc(S(=O)(=O)N(C)C)ccc3C)SC2)c(OC)c1	0%	?	?	/	-30%	?	?	?	28%
CC[C@H](C)[C@H](NC(=O)[C@H](Cc1ccc(O)cc1)NC(=O)[C@H](Cc1cnc[nH]1)NC(=O)[C@H](CCCNC(=N)N)NC(=O)[C@H](CC(C)C)NC(=O)[C@H](C)NC(=O)[C@@H](N)CO)C(=O)N[C@@H](CC(N)=O)C(=O)N[C@@H](CC(C)C)C(=O)N[C@H](C(=O)N[C@H](C(=O)N[C@@H](CCCNC(=N)N)C(=O)N[C@@H](CCC(N)=O)C(=O)N[C@@H](CCCNC(=N)N)C(=O)N[C@@H](Cc1ccc(O)cc1)C(N)=O)[C@@H](C)O)[C@@H](C)CC	-3%	/	/	/	/	/	/	/	/
CCn1c2ccccc2c2cc(NC(=O)c3cc(OC)c(OC)c(OC)c3)ccc21	38%	?	0.79µM*	-3%	11%	0.37µM*	-29%	1.3µM*	16%
Oc1cccc2ccc[n+](CC(O)Cn3c4ccccc4c4ccccc43)c12 (stereo not given)	-13%	?	?	-16%	-40%	/	/	/	/
CCSCCc1nnc(NC(=O)Nc2cccc(C(F)(F)F)c2)s1	-12%	i	4.5µM*	?	-35%	5.2µM*	?	7.3µM*	104%
COC(=O)C1=C(C)[C@@H](O)[C@@H](C)[C@H](c2c(OC)c(OC)c(C)c(OC)c2OC)O1	-8%[15.3 µM]	/	/	/	/	/	/	/	/
COc1ccc(CCC(C)NCc2cc(OC)cc(OC)c2)cc1 (stereo not given)	-14%	i	-9%	-19%	-35%	/	/	/	/
CCc1ccccc1N(C)C	/	/	?	/	1%	/	/	/	/
C[C@H](NC(=O)c1nc[nH]c1C(=O)N1CCN(C(=O)OC(C)(C)C)CC1)C(=O)OCc1ccccc1	-17%	i	?	11%	0%	/	/	/	/
Cc1cc(Cl)ccc1OCC(=O)N1CCOc2ccc(CN3C[C@@H](C)O[C@@H](C)C3)cc2C1	/	i	/	/	/	/	/	/	/
C[C@@H]1CN([C@H](C)CO)C(=O)c2cc(NC(=O)Cc3ccccc3)ccc2O[C@H]1CN(C)Cc1ccc(Oc2ccccc2)cc1	/	?	11µM*	?	-25%	?	?	16µM*	83%
CCN(CC)c1cc(C)c(/C=C/c2ccnc3ccccc23)cc1C	/	/	-28%	/	-63%	/	/	/	/
Cc1cc(Nc2cccc([N+](=O)[O-])c2)n2c(nc3ccccc32)c1C#N	6%	?	1.6µM*	8.9µM*	-40%	?	?	5.2µM*	33%
c1ccc(-c2nc3c4ccccc4ccn3c2Cc2ccsc2)cc1	/	?	?	54%	-50%	/	/	/	/
COc1cccc(-c2nc(N3CCCCC3)c3ccccc3n2)c1O	/	i	11µM*	3%	12%	18µM*	?	?	78%

Screens: PubChem BioAssay, National Center for Advancing Translational Sciences (NCATS)
